target: Fibroblast growth factor 10 (Homo sapiens) (UniProt O15520); experiment: compounds binding fibroblast growth factor 10 – biochemical, small-molecule microarray, 635 nm fluorescence, primary screen (AID 1102); settings: FGF10 binding, fluorescence 635 nm, higher = more signal
Sequence (O15520 whole entry, looked up): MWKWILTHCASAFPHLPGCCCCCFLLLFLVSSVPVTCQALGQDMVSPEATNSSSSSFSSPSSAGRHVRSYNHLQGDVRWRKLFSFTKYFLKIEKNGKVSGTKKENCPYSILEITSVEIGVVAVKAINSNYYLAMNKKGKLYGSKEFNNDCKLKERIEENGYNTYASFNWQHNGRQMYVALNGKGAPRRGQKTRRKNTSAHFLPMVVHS

Compared with COC(=O)[C@H]1N=C(c2ccc(OCCCO)cc2)O[C@H]1c1ccccc1CN=[N+]=[N-], [N-]=[N+]=NCc1ccccc1[C@H]1OC(c2ccc(OCCCO)cc2)=N[C@@]1(Cc1ccccc1)C(N)=O is higher in composite z-score: -0.418 for the first, 0.923 for the second.

Going from C[N+](C)(C)CCCCNC(=O)[C@H]1C[C@H]2C(=O)NCC(=O)N2[C@H]1c1ccc(O)cc1 to CN(C)CCCCCCNC(=O)[C@@H]1C[C@@H]2C(=O)NCC(=O)N2[C@@H]1c1ccc(O)cc1, the composite z-score falls from 1.42 to 1.4.

Going from COc1ccc(C#Cc2ccc3c(c2)[C@]2(C(=O)N3)[C@H](c3ccc(OCCO)cc3)N3[C@H](c4ccccc4)[C@H](c4ccccc4)OC(=O)[C@H]3[C@@H]2C(=O)N2CCN(c3ncccn3)CC2)cc1 to O=C1O[C@@H](c2ccccc2)[C@@H](c2ccccc2)N2[C@@H](c3ccc(O)cc3)[C@]3(C(=O)Nc4ccc(C#CC5(O)CCCCCC5)cc43)[C@@H](C(=O)N3CCN(c4ncccn4)CC3)[C@H]12, the composite z-score rises from 0.214 to 0.74.

Going from C#CCOC(=O)N[C@H](C=CCCCC)c1ccccc1 to CCCCC=C[C@@H](NC(=O)CCc1ccccc1)c1ccccc1, the composite z-score rises from 0.605 to 0.919.

Going from COc1cccc(C[C@H]2C[C@@H](CO[Si](C(C)C)(C(C)C)C(C)C)N3C(=O)[C@]4(C(C)=O)O[C@]23[C@H]2C(=O)N(C)C(=O)[C@H]24)c1 to CN(C)CCCCNC(=O)[C@H]1C[C@H]2C(=O)N[C@@H](CCCC[N+](C)(C)C)C(=O)N2[C@H]1c1cccc(OCCO)c1, the composite z-score falls from 0.759 to 0.217.

First: C=C(COC)/C(=C/C[C@@H](OC(=O)c1ccncc1)c1cccc(OCCO)c1)c1cc(C(=O)OC)ccc1OC
Second: C=C(CCCC)/C(=C/C[C@H](OC(=O)c1ccncc1)c1ccc(CO)o1)c1cc(C(=O)OC)ccc1OC
The composite z-score of the first is higher: 1.62 for the first, 0.565 for the second.

Going from C[N+](C)(C)CCCC[C@@H]1NC(=O)[C@@H]2C[C@H](C(=O)NCCCCCNC(=O)CS)[C@H](c3cccc(OCCO)c3)N2C1=O to C[N+](C)(C)CCCCCCNC(=O)[C@@H]1C[C@@H]2C(=O)NCC(=O)N2[C@@H]1c1cccc(OCCO)c1, the composite z-score rises from 0.545 to 0.781.

Compared with CCCCCCCCCCC(O)C1C=CC2C(=O)NC(=O)C2N1Nc1ccccn1 (stereo unspecified), CCCCC(CC)C(O)C1C=CC2C(=O)NC(=O)C2N1Nc1ccccn1 (stereo unspecified) is higher in composite z-score: -0.649 for the first, 0.327 for the second.

Compared with CCOC(=O)C[C@H]1[C@H](OC(=O)c2ccc(C(=O)c3ccccc3)cc2)[C@@H](NC(=O)C2CCCCC2)c2cc(OCCCO)ccc2N1C(=O)Cc1ccc(OC)cc1, C=CCC(OC(C)=O)[C@@H]1[C@@H](N(Cc2ccc(-c3ccccc3)cc2)C(=O)Cc2ccc(OC)cc2)c2cc(OCCCO)ccc2N1C(=O)c1ccc(-c2ccccc2)cc1 (stereo partly specified) is lower in composite z-score: 0.547 for the first, -0.0097 for the second.

Going from COc1ccc([Si](C)(C)[C@@H]2[C@@H](CCO)O[C@]3(C(=O)N(Cc4ccc(N5C(=O)c6ccccc6Oc6ccccc65)cc4)c4ccccc43)[C@H]2C)cc1 to COc1ccc([Si](C)(C)[C@H]2[C@H](CCO)O[C@@]3(C(=O)N(Cc4cccc(N5CCOC5=O)c4)c4ccccc43)[C@@H]2C)cc1, the composite z-score rises from -0.791 to 0.997.

Going from COCCCNC(=O)[C@@]1(C)c2ccccc2C(=O)N(c2ccc(C)cn2)[C@H]1c1ccc(CO)cc1 to CC(C)NC(=O)[C@@]1(Cc2ccccc2I)c2ccccc2C(=O)N(Cc2ccccc2C(F)(F)F)[C@H]1c1ccc(CO)cc1, the composite z-score rises from -1.15 to 0.157.

Compared with O=C(N1CCOCC1)[C@@]1(CCS(=O)(=O)c2ccccc2)COC(c2ccc(OCCCO)cc2)=N1, COCCCNC(=O)[C@@]1(Cc2ccccc2CN=[N+]=[N-])N=C(c2ccc(OCCCO)cc2)O[C@H]1c1ccccc1N=[N+]=[N-] is higher in composite z-score: 0.94 for the first, 1.35 for the second.

Compared with COCCOC(=O)N1C(=O)[C@@]2(c3cc(C#Cc4ccc(OC)cc4)ccc31)[C@H](C(N)=O)[C@H]1C(=O)O[C@H](c3ccccc3)[C@H](c3ccccc3)N1[C@@H]2c1ccc(OCCO)cc1, COc1cc2c(cc1OC)CN(C(=O)[C@@H]1[C@H]3C(=O)O[C@H](c4ccccc4)[C@H](c4ccccc4)N3[C@H](c3ccc(OCCO)cc3)[C@@]13C(=O)Nc1ccc(C#CCCO)cc13)CC2 is lower in composite z-score: 1.42 for the first, 1.28 for the second.

Going from C=C[C@H](C)[C@H](OC(=O)Nc1ccc(SC)cc1)c1ccc(O)c2ccccc12 to CN1C(=O)C2C=CC(C(O)c3cccc4ccccc34)N(NC(=O)OC(C)(C)C)C2C1=O (stereo unspecified), the composite z-score rises from 0.0716 to 0.373.

Compared with NCCCCCCNC(=O)[C@H]1C[C@H]2C(=O)N3CCC[C@H]3C(=O)N2[C@H]1c1ccc(O)cc1, C[N+](C)(C)CCCCCCNC(=O)[C@H]1C[C@H]2C(=O)N3CCC[C@H]3C(=O)N2[C@H]1c1cccc(OCCO)c1 is higher in composite z-score: 0.264 for the first, 0.755 for the second.

Going from C[C@H]1NC(=O)C([C@@H](C)OCc2ccccc2)NC(=O)[C@@]23C(=O)N[C@@H](Cc4ccccc4)C2[C@H](C)[C@@]2(C)O[C@H]2C3/C=C/CC/C=C/CNC1=O (stereo partly specified) to COc1cccc(C)c1NC(=O)O[C@H]1[C@H](OC(=O)Nc2ccccc2)[C@H](OC(=O)Nc2ccccc2)[C@@H](OC)O[C@@H]1CO, the composite z-score rises from 0.365 to 0.96.

Compared with O=C1O[C@@H](c2ccccc2)[C@@H](c2ccccc2)N2[C@@H](c3ccc(O)cc3)[C@]3(C(=O)Nc4ccc(C#CC5=CCCCC5)cc43)[C@@H](C(=O)Nc3nc4ccccc4s3)[C@H]12, CC(C)=CCCC(C)=CC(O)C1C=CC2C(=O)N(c3ccccc3)C(=O)C2N1Nc1ccc([N+](=O)[O-])cc1 (stereo unspecified) is lower in composite z-score: 1.36 for the first, 0.74 for the second.

Compared with CC(C)(C)N1CC=CC23O[C@@H]4C=CCCOC(=O)C4[C@H]2C(=O)N(CCCO)[C@@H]3C1=O (stereo partly specified), C=C(C)[C@@H]1CC=C(C(O)C2C=CC3C(=O)N(C4CCCCC4)C(=O)C3N2Nc2ccc(OC)cc2)CC1 (stereo partly specified) is higher in composite z-score: -0.681 for the first, 1.03 for the second.

Source: PubChem BioAssay
